# Assay outcomes (PubChem BioAssay)
# Shown are actives, neighbours in structure and some others; about 2.9% of the full set was active somewhere.
# GLP1R ag – agonists of human GLP-1 receptor. HEK293 GLP-1R CRE-luciferase, luminescence, 4-6 h; cells express a hypersensitive GLP-1R form. 380,000 tested, 0.007% active. Potency, µM (highest dose often 45.6 µM), without a hit: at the top dose activation, actives largely listed as activators. AID 624172. P43220; note: potency is the fitted concentration of half-maximal effect; % of control where 0% means no effect
# Target sequence (P43220 whole entry, looked up): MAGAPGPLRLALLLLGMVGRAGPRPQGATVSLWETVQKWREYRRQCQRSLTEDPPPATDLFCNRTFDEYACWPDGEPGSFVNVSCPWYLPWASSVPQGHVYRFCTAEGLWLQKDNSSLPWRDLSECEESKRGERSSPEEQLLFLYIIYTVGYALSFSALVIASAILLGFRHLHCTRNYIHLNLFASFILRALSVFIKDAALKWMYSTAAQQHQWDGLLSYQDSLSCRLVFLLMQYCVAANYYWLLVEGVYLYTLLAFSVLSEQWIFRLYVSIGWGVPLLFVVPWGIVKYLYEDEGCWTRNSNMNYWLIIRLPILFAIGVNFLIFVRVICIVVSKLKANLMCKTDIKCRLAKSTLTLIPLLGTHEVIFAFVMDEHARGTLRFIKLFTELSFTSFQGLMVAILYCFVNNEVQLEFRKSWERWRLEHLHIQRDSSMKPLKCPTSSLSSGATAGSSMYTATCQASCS
# GLP-1R inv ag – acts as inverse agonist at human GLP-1 receptor; HEK293 GLP-1R CRE-luciferase, luminescence, 24 h; GLP-1R form is constitutively active; Potency, µM (titrated, usually from 38.3 µM), for inactives: at the top dose activity change, negative = inhibition, actives largely listed as inhibitors; 410,000 tested, 1.6% active; note: potency is the fitted concentration of half-maximal effect; % is set by controls: 0 for no effect and ±100 for the full control effect; nearly all actives have a fitted effect of over 55% in size
#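 HEK293 cells stably co-expressing constitutively active GLP-1R and a cAMP-responsive luciferase reporter were seeded in DMEM with 10% Nu serum, given compounds after 12 h, and incubated 24 h at 37 deg C. Luminescence was then read.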
# ClpP mod – qHTS Assay for Activators of ClpP. ATP-dependent Clp protease proteolytic subunit (Bacillus subtilis (strain 168)), P80244. 340,000 tested, 1.9% active. Potency, µM (top dose mostly 57.5 µM), inactives show at the highest dose activity change, negative = active. purified B. subtilis ClpP, FRET peptide cleavage, 20 min; active = well fitted falling curve with a large enough effect; inconclusive = small, poorly fitted or top-dose-only effect; inactive = no such curve, though single readings can be large or run the other way; note: potency is the fitted concentration of half-maximal effect; the source files actives as falling curves though it sought activators and does not explain the sign; nearly all actives have a fitted effect of over 65% in size
# Target sequence (P80244 whole entry, looked up): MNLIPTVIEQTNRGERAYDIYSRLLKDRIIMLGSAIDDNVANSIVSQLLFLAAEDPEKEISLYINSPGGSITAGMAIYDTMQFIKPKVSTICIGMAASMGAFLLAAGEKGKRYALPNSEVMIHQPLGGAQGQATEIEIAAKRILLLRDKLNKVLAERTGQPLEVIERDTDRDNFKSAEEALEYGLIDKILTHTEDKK
#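 Purified B. subtilis ClpP, 10 microg/mL final in Tris/HCl pH8 with KCl, BSA, glycerol and Tween-20, cleaved an Abz/nitrotyrosine-quenched decapeptide. Fluorescence (ex 320, em 430) was read at 0 and 20 min at room temperature. Delta was normalized to 5.8 microM ADEP and DMSO/no-enzyme controls.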
# LDHA inh – inhibitors of human lactate dehydrogenase A. activity change, % (values are at about 110 or 230 µM). 480,000 tested, 0.15% active. purified LDHA, NADH/diaphorase-resazurin fluorescence; active compounds read low; in the data active = activity change below about -30%; inconclusive = mostly about -25% to -30%;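 note: plate controls were DMSO wells for no effect and wells without enzyme for full effect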
#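 LDH5 2 nM; NADH 0.06 mM, pyruvate 0.2 mM; 200 mM Tris pH 7.4, EDTA, Tween-20; 5 min RT. Detection: diaphorase 0.133 mg/mL + resazurin 37 µM, fluorescence ex540/em590 at 0 and 20 min; normalized to enzyme-free and DMSO wells.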
# p53 reactivation – re-activators of mutant p53; H1299 p53-A138V BP100-luciferase reporter, luminescence, 24 h; Potency, µM (doses to about 92.2 µM), without a hit: at the top dose activity change, positive = activation, most hits filed as activators; 320,000 tested, 0.063% active; note: potency is the fitted concentration of half-maximal effect; % of control where 0% means no effect; nearly all actives have a fitted effect of over 45% in size
#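 p53-null H1299 cells stably carrying temperature-sensitive p53-A138V and a BP100-luciferase reporter were pinned with compounds (4-point, 1:5 series) and held 24 hrs at 37 deg C. Luminescence was read 10 min after detection reagent.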
# HEK293 tox – cytotoxic in the GLP-1 receptor inverse agonist counter-screen | HEK293 cAMP-luciferase reporter cells, luminescence, 24 h | Potency, µM (highest dose often 38.3 µM), inactives show at the highest dose activity change, negative = inhibition, actives largely listed as inhibitors | 410,000 tested, 0.13% active;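 note: loss of luciferase light is scored as toxicity; potency is the fitted concentration of half-maximal effect; % is set by controls: 0 for no effect and ±100 for the full control effect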
#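 Quantitative HTS format, 1536 wells, 200 cells/uL seeded. Compounds: 23 nL, 24 h, 37 °C. Detection: luciferase reagent, luminescence at 12 min RT; decreased signal taken as cytotoxic.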
# An asterisk follows results filed as active; u = inconclusive; x = no result given; [ ] = dose if it differs, or a comment. Unless noted, calls come from the whole dose curve; as a rule, active = well fitted curve in the direction sought with a large enough effect; inconclusive = small, poorly fitted or top-dose-only effect, or another doubt; inactive = no such curve, though single readings can be large; an effect the other way counts as inactive or inconclusive.
SMILES,GLP1R ag,GLP-1R inv ag,ClpP mod,LDHA inh,p53 reactivation,HEK293 tox
Cc1cc(C(=O)NNc2ccc(F)cc2)no1,1%,5µM*,-2%,0,-1%,u
NC(=O)CC(NC(=O)c1ccc(Br)cc1)c1ccc(N2CCCCCC2)c([N+](=O)[O-])c1 (configuration not stated),17%,11µM*,-1%,-3,2%,-27%
CCc1ccc2oc(C(=O)Nc3ccc(S(N)(=O)=O)cc3)c(C)c2c1,7%,-15%,x,-9,0%,2%
COc1ccccc1OC(=O)Cc1cccc2ccccc12,1%,-16%,x,-1,-3%,0%
COc1cc(-c2nnc3n2C(C)(C)Cc2ccccc2-3)cc(OC)c1OC,x,x,x,-8,x,x
CCOC(=O)c1c(Nc2cc(C)cc(C)c2)nnc(-c2ccccc2)c1-c1ccccc1,12%,7.9µM*,-1%,7,x,-5%
CCOC(=O)c1cc(S(=O)(=O)N2CCN(c3ccc(C)cc3C)CC2)[nH]n1,-3%,-13%,-1%,5,x,2%
CCNC(=S)Nc1cc2oc3ccccc3c2cc1OC,5%,u,4%,-4,9%,u
Cc1c(Br)c([N+](=O)[O-])nn1CC(=O)N1CCc2ccccc2C1,2%,-12%,-1%,-10,-11%,-5%
Cc1cccn2c(=O)c3cc(C(=O)N(C)C)n(C)c3nc12,-1%,33%,16µM*,-3,u,12%
Nc1c(C(=O)Nc2nc3ccccc3s2)sc2nc(-c3cccs3)ccc12,-25%,0%,0%,-17,-43%,110%
Cc1cccc(NC(=O)COC(=O)Cc2cccs2)c1C,-12%,11%,25µM*,-3,8%,2%
C#Cc1ccc(C(=O)Nc2ccc(N3CCC(C)CC3)c(C(N)=O)c2)cc1,9%,8.9µM*,-1%,-7,-1%,-13%
CN1CCC(n2[nH]c(-c3ccccc3)c(Cc3ccccc3)c2=O)CC1,6%,11µM*,x,-1,x,-19%
O=C(Oc1ccc(Cl)c2cccnc12)N1CCCCC1,2%,-30%,u,-3,u,-25%
O=c1c2c([nH]n1-c1ccccc1)C[C@@H](C1CCCCC1)O[C@H]2c1ccc(F)cc1,-3%,2.2µM*,0%,2,x,-29%
O=C(CN1CCN(c2ccccc2)CC1)c1ccc2cc[nH]c2c1,9%,-26%,u,-10,3%,-12%
CCCCN(CC)C(=O)CSc1nc2ccsc2c(=O)n1-c1ccccc1,x,x,x,4,x,x
O=C(NCCc1cccs1)c1ccc(Cl)cc1,-1%,10µM*,0%,-10,16%,-8%
CC(C)CNC(=O)c1oc2ccccc2c1COc1ccccc1,19%,5µM*,x,5,2%,-9%
Cc1c(Cl)cccc1NC(=S)Nc1ccccn1,6%,-9%,x,-6,-1%,-23%
CC1(C(=O)NCc2ccco2)Cc2c(-c3cccc(C(F)(F)F)c3)ccnc2O1 (configuration not stated),16%,2.2µM*,-2%,0,x,u
COCCNC(=S)N/N=C(\C)c1ccccc1O,10%,u,u,1,u,-91%
CSc1cccc(NC(=O)C2C(C=C(C)C)C2(C)C)c1 (configuration not stated),x,x,x,-1,x,x
CCOC(=O)c1c(NC(=S)N2CCN(C)CC2)sc(C)c1-c1ccccc1,-3%,1.8µM*,0%,2,19%,u
SMILES,GLP1R ag,GLP-1R inv ag,ClpP mod,LDHA inh,p53 reactivation,HEK293 tox
O=C(c1ccc(Cl)cc1)N1CCN(c2ccc(N3CCOCC3)nn2)CC1,6%,-16%,4%,-2,x,12%
O=C(O)C(=Cc1cccc([N+](=O)[O-])c1)c1ccc(Cl)cc1,0%,4%,25µM*,-11,x,-15%
O=C(Cn1nc(-c2ccccc2F)ccc1=O)NCc1ccccc1Cl,x,x,x,-2,x,x
CCC(C(=O)OCC(=O)N1C(C)CCCC1C)c1ccccc1 (configuration not stated),12%,8.9µM*,x,-4,3%,3%
COC1(OC)C(/C=C/c2ccc(C)cc2)C(C#N)(C#N)C1(OC)OC (configuration not stated),-31%,u,32µM*,3,x,-32%
CCC[C@@H]1CCCO[C@@](C(=O)NCc2ccccn2)(C(F)(F)F)C1,-3%,u,1%,-1,x,4%
COc1ccc(C2=Nn3c(nnc3-c3ccccc3OC)SC2)cc1OCC1CC1,4µM*,x,x,2,0%,x
CC(C)(C)c1cc(=O)n2c(C#N)c(C#N)nc2[nH]1,-7%,7%,28µM*,-5,-10%,-10%
C/C(=N\NC(=S)Nc1ccc(C)cc1)c1cccc(N)c1,10%,u,x,2,u,4.5µM*
COc1ccc(C(C)=O)cc1CN1CCCCCCC1,x,x,x,2,x,x
CCOc1ccc(-n2nc(CO)c(C(=O)NCc3ccc(Cl)cc3)n2)cc1,x,10%,7.1µM*,-3,x,-17%
Cc1cc(=O)oc2cc(OC(C)C(=O)O)c(Cl)cc12 (configuration not stated),1%,12%,28µM*,4,-1%,13%
O=C(/C=C/c1cccc([N+](=O)[O-])c1)NCCSCc1c(Cl)cccc1Cl,7%,u,0%,-4,-13%,10%
N#Cc1nc(COc2ccc(-c3ccccc3)cc2)oc1N1CCOCC1,x,x,x,4,x,x
O=C(Nc1ccccc1C(=O)Nc1ccc(Br)cn1)c1ccccc1Cl,-1%,10µM*,-10%,-6,-4%,3%
